Data taken from PubChem BioAssay (NCATS).
Several values for one entry are separate records, joined by “and”; a condition that tells them apart may be missing. Identical values can stand only once. Inconclusive results are not listed. A call without a number means that no potency is given here. A number with no mark means an inactive call. Activity calls are given as the source filed them. The call rests on the fitted dose curve; in most records, active means well fitted inhibition curve with a large enough effect; inconclusive means small, poorly fitted or top-dose-only effect; inactive means flat fitted curve, though single readings scatter.

Key:
[1] = qHTS profiling for inhibitors of Plasmodium falciparum proliferation (AID 504749); further: nearly all actives have a fitted effect of over 60% in size; details: P. falciparum in erythrocytes, SYBR Green DNA, 72 h
How it was run: (§1)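 Quantitative HTS: compounds pinned into medium, infected erythrocytes added (0.3% parasitemia, 2.5% hematocrit), 72 h culture at 37 C under 5% CO2. Saponin/Triton lysis with SYBR Green I, overnight RT, then fluorescence read.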

[2] = test system: 3D7; test: as above; details: P. falciparum in erythrocytes, SYBR Green DNA, 72 h; series mostly up to 28.7 µM
How it was run: as §1

[3] = test system: 7G8; test: as above; details: P. falciparum in erythrocytes, SYBR Green DNA, 72 h; series mostly up to 28.7 µM
How it was run: as §1

[4] = test system: AA1029; test: as above; details: P. falciparum in erythrocytes, SYBR Green DNA, 72 h; series mostly up to 28.7 µM
How it was run: as §1

[5] = test system: AS120; test: as above; details: P. falciparum in erythrocytes, SYBR Green DNA, 72 h; series mostly up to 28.7 µM
How it was run: as §1

[6] = test system: ATS189; test: as above; details: P. falciparum in erythrocytes, SYBR Green DNA, 72 h; series mostly up to 28.7 µM
How it was run: as §1

[7] = test system: ATS95; test: as above; details: P. falciparum in erythrocytes, SYBR Green DNA, 72 h; series mostly up to 28.7 µM
How it was run: as §1

[8] = test system: C2A; test: as above; details: P. falciparum in erythrocytes, SYBR Green DNA, 72 h; series mostly up to 28.7 µM
How it was run: as §1

[9] = test system: CP185; test: as above; details: P. falciparum in erythrocytes, SYBR Green DNA, 72 h; series mostly up to 28.7 µM
How it was run: as §1

[10] = test system: CP191; test: as above; details: P. falciparum in erythrocytes, SYBR Green DNA, 72 h; series mostly up to 28.7 µM
How it was run: as §1

[11] = at 28.7 µM (top of the series), parasite line A
[12] = at 28.7 µM (top of the series), parasite line B
[13] = at 12.8 µM (top of the series), parasite line A
[14] = at 12.8 µM (top of the series), parasite line B
Potency means the concentration at half of the fitted maximal effect.

Compound | activity, negative = inhibition [1, 11] | activity, negative = inhibition [1, 12] | Potency [2] | Potency [3] | Potency [4] | Potency [5] | Potency [6] | Potency [7] | Potency [8] | Potency [9] | Potency [10] | Potency ([1]; parasite line A) | Potency ([1]; parasite line B) | activity, negative = inhibition [1, 13] [%] | activity, negative = inhibition [1, 14] [%]
Cc1nnc(NS(=O)(=O)c2ccc(N)cc2)s1 | 1.45% | 11.3% | inactive | inactive | inactive | inactive | inactive | inactive | inactive | inactive | inactive | – | – | – | –
COc1ccc2cc3[n+](cc2c1OC)CCc1cc2c(cc1-3)OCO2 | – | – | 2000 nM (active) | 282 nM (active) | 708 nM (active) | 1260 nM (active) | 1410 nM (active) | 1120 nM (active) | 1000 nM (active) | 708 nM (active) | 891 nM (active) | 447 nM (active) | 1260 nM (active) | – | –
CCOCC(O)COc1ccc(NC(=O)CC[S+](C)C)cc1 (centres undefined) | 8.74% | 4.77% | inactive | inactive | inactive | inactive | inactive | inactive | inactive | inactive | inactive | – | – | – | –
NC(N)=NC(N)=NCCc1ccccc1 | – | -17% | inactive | inactive | inactive | inactive | inactive | inactive | inactive | inactive | inactive | – | – | -25.4 | -8.82
O=P(O)(O)C(O)(Cc1cccnc1)P(=O)(O)O | 11.1% | 6.62% | inactive | inactive | inactive | inactive | inactive | inactive | inactive | inactive | inactive | – | – | – | –
CC(C)NCC(O)c1ccc(NS(C)(=O)=O)cc1 (centres undefined) | -2.6% and 1.55% | 9.61% and 12.6% | inactive | inactive | inactive | inactive | inactive | inactive | inactive | inactive | inactive | – | – | – | –
COC(=O)Nc1nc2ccc(Sc3ccccc3)cc2[nH]1 | – | – | inactive | inactive | inactive | inactive | inactive | inactive | inactive | inactive | inactive | – | – | 5.04 | -0.246
CC[C@H](C)C(=O)O[C@H]1C[C@@H](C)C=C2C=C[C@H](C)[C@H](CC[C@@H]3C[C@@H](O)CC(=O)O3)[C@H]21 | -2.1% | -31.4% | inactive | inactive | inactive | inactive | inactive | inactive | inactive | inactive | inactive | – | – | – | –
CCN(C)C(=O)Oc1cccc([C@H](C)N(C)C)c1 | 3.53% | 1.69% | inactive | inactive | inactive | inactive | inactive | inactive | inactive | inactive | inactive | – | – | – | –
C#CCN[C@@H]1CCc2ccccc21 | 16.7% | 9.12% | inactive | inactive | inactive | inactive | inactive | inactive | inactive | inactive | inactive | – | – | – | –
NC(=O)c1cccnc1 | 9.61% | 2.45% | inactive | inactive | inactive | inactive | inactive | inactive | inactive | inactive | inactive | – | – | – | –
CC[C@H](NC(C)C)[C@H](O)c1ccc(O)c2[nH]c(=O)ccc12 | 3.5% | 5.44% | inactive | inactive | inactive | inactive | inactive | inactive | inactive | inactive | inactive | – | – | – | –
CNS(=O)(=O)Cc1ccc2[nH]cc(CCN(C)C)c2c1 | -10.9% | -3.89% | inactive | inactive | inactive | inactive | inactive | inactive | inactive | inactive | inactive | – | – | – | –
CC1=NN(c2ccccc2)C(=O)C1 | 3.27% | -12.4% | inactive | inactive | inactive | inactive | inactive | inactive | inactive | inactive | inactive | – | – | – | –
Nc1nc(N)c2nc(CNc3ccc(C(=O)NC(CCC(=O)O)C(=O)O)cc3)cnc2n1 (centres undefined) | 3.54% | -5.01% | inactive | inactive | inactive | inactive | inactive | inactive | inactive | inactive | inactive | – | – | – | –
O=NN(CCCl)C(=O)NC1CCCCC1 | 5.42% | 5.97% | inactive | inactive | inactive | inactive | inactive | inactive | inactive | inactive | inactive | – | – | – | –
CC(C)(C#N)c1cc(Cn2cncn2)cc(C(C)(C)C#N)c1 | 5.33% | 14.1% | inactive | inactive | inactive | inactive | inactive | inactive | inactive | inactive | inactive | – | – | – | –
CN(CCOc1ccc(CC2SC(=O)NC2=O)cc1)c1ccccn1 (centres undefined) | -1.7% | -10% | inactive | inactive | inactive | inactive | inactive | inactive | inactive | inactive | inactive | – | – | – | –

Compound | activity, negative = inhibition [1, 11] | activity, negative = inhibition [1, 12] | Potency [2] | Potency [3] | Potency [4] | Potency [5] | Potency [6] | Potency [7] | Potency [8] | Potency [9] | Potency [10] | Potency ([1]; parasite line A) | Potency ([1]; parasite line B) | activity, negative = inhibition [1, 13] [%] | activity, negative = inhibition [1, 14] [%]
Nc1nc(N)nc(-c2cc(Cl)ccc2Cl)n1 | -9.21% | -1.76% | inactive | inactive | inactive | inactive | inactive | inactive | inactive | inactive | inactive | – | – | – | –
CC(C)OC(=O)C(C(=O)OC(C)C)=C1SC=CS1 | 2.72% | 16.3% | inactive | inactive | inactive | inactive | inactive | inactive | inactive | inactive | inactive | – | – | – | –
CNC1CCCN(c2c(F)cc3c(=O)c(C(=O)O)cn(C4CC4)c3c2OC)C1 (centres undefined) | 5.3% | 5% | inactive | inactive | inactive | inactive | inactive | inactive | inactive | inactive | inactive | – | – | – | –
CN1CCN(c2c(F)cc3c(=O)c(C(=O)O)cn(CCF)c3c2F)CC1 | 1.69% | 7.79% | inactive | inactive | inactive | inactive | inactive | inactive | inactive | inactive | inactive | – | – | – | –
CCCN[C@H]1CCc2nc(N)sc2C1 | 16.7% | 18.6% | inactive | inactive | inactive | inactive | inactive | inactive | inactive | inactive | inactive | – | – | – | –
Cc1cccc(N(C)C(=S)Oc2ccc3ccccc3c2)c1 | – | – | inactive | inactive | inactive | inactive | inactive | inactive | inactive | inactive | inactive | – | – | -2.31 | 0.272
Cn1nnc2c(C(N)=O)ncn2c1=O | 6.45% | 3.99% | inactive | inactive | inactive | inactive | inactive | inactive | inactive | inactive | inactive | – | – | – | –
CN1CCN(c2c(F)cc3c(=O)c(C(=O)O)cn4c3c2OCN4C)CC1 | 4.43% | 17.6% | inactive | inactive | inactive | inactive | inactive | inactive | inactive | inactive | inactive | – | – | – | –
Cc1noc(NS(=O)(=O)c2ccc(N)cc2)c1C | 13.7% | 4.61% | inactive | inactive | inactive | inactive | inactive | inactive | inactive | inactive | inactive | – | – | – | –
N[C@@H](C(=O)N[C@@H]1C(=O)N2C(C(=O)O)=C(Cl)CS[C@H]12)c1ccccc1 | 10% | -2.02% | inactive | inactive | inactive | inactive | inactive | inactive | inactive | inactive | inactive | – | – | – | –
O=c1cc(O)c(Cl)c[nH]1 | -6.01% | 8.72% | inactive | inactive | inactive | inactive | inactive | inactive | inactive | inactive | inactive | – | – | – | –
COC(=O)Nc1nc2ccc(C(=O)c3ccccc3)cc2[nH]1 | – | – | inactive | inactive | inactive | inactive | inactive | inactive | inactive | inactive | inactive | – | – | 5.97 | 9.61
CN1CCCC(n2nc(Cc3ccc(Cl)cc3)c3ccccc3c2=O)CC1 (centres undefined) | -9.96% | -11.1% | inactive | 12600 nM (active) | – | – | – | – | – | inactive | – | – | – | – | –
COc1cc2c(Nc3ccc(Br)cc3F)ncnc2cc1OCC1CCN(C)CC1 | – | – | 2510 nM (active) | 3160 nM (active) | 2820 nM (active) | 3160 nM (active) | 5010 nM (active) | 3550 nM (active) | 3160 nM (active) | 3550 nM (active) | 3160 nM (active) | 1780 nM (active) | 1000 nM (active) | – | –
CCCc1cc(C(N)=S)ccn1 | 2.28% | 5.15% | inactive | inactive | inactive | inactive | inactive | inactive | inactive | inactive | inactive | – | – | – | –
Cc1ncc([N+](=O)[O-])n1CCO | -7.64% | 6.06% | inactive | inactive | inactive | inactive | inactive | inactive | inactive | inactive | inactive | – | – | – | –
CC1=CC(=O)c2ccccc2C1=O | -6.5% | -23% | 7080 nM (active) | 10000 nM (active) | inactive | inactive | inactive | inactive | – | inactive | inactive | – | – | – | –
